Measured values published in the supplement of paper PMC7726561.
The full ranking holds about 1,100 sequences; the median of “thermal melting temperature (Tm) of peptide-HLA complex” is about 58, and the lowest 2% start at about 42. The full list was thinned out, with the lowest values kept by preference.

B1: unnamed (peptide)
chain: KLLDIPGLEV
B2: unnamed (peptide)
chain: YLKDLIEEV
B3: unnamed (peptide)
chain: YQIAEQFRV
B4: unnamed (peptide)
chain: IAPPVPLKA
B5: unnamed (peptide)
chain: ILSGVIRSV
B6: unnamed (peptide)
chain: LLYDGKLSSA
B7: unnamed (peptide)
chain: LLVDVEPKV
B8: unnamed (peptide)
chain: QMISRIEYV
B9: unnamed (peptide)
chain: KLTENLVAL
B10: unnamed (peptide)
chain: FLNKEITSV
B11: unnamed (peptide)
chain: TLLTFFHEL
B12: unnamed (peptide)
chain: YLPEDFIRV
B13: unnamed (peptide)
chain: FVMETFVHL
B14: unnamed (peptide)
chain: ILTEAIKAA
B15: unnamed (peptide)
chain: TLLTDPPTA
B16: unnamed (peptide)
chain: VMFGGKQVVV
B17: unnamed (peptide)
chain: KLFNEFIQL
B18: unnamed (peptide)
chain: SLYSQVHQI
B19: unnamed (peptide)
chain: NLYEEWTQV
B20: unnamed (peptide)
chain: VLMTQQPRPVL
B21: unnamed (peptide)
chain: YLTAFTKNL
B22: unnamed (peptide)
chain: GLPRFGIEMV
B23: unnamed (peptide)
chain: KQTDLEITV
B24: unnamed (peptide)
chain: RVISELQEA
B25: unnamed (peptide)
chain: NVIERLQEA
B26: unnamed (peptide)
chain: AQFEHTILL
B27: unnamed (peptide)
chain: QLAQFVHEV
B28: unnamed (peptide)
chain: ALADFAELLRA
B29: unnamed (peptide)
chain: NLLEIAPHL
B30: unnamed (peptide)
chain: SLLDPVPEV
B31: unnamed (peptide)
chain: ELMEQVPHI
B32: unnamed (peptide)
chain: TLSQAIVKV
B33: unnamed (peptide)
chain: RIIDTVAQV
B34: unnamed (peptide)
chain: GLVDKLQAL
B35: unnamed (peptide)
chain: KVLGIVVGV
B36: unnamed (peptide)
chain: NQIEDNDDFQL
B37: unnamed (peptide)
chain: NLIPILKTV
B38: unnamed (peptide)
chain: SQTFVNPHV
B39: unnamed (peptide)
chain: YLLTESSKL
B40: unnamed (peptide)
chain: YLWPRGSPAL
B41: unnamed (peptide)
chain: FLDDVVHSL
B42: unnamed (peptide)
chain: SLHEFLVNL
B43: unnamed (peptide)
chain: RLMNDMTAV
B44: unnamed (peptide)
chain: SLLDGHFVL
B45: unnamed (peptide)
chain: RLLDGAFKL
B46: unnamed (peptide)
chain: VLIDYQRNV
B47: unnamed (peptide)
chain: FLSSVIQNL
B48: unnamed (peptide)
chain: QLYNQIIKL
B49: unnamed (peptide)
chain: IQDFEMPTV
B50: unnamed (peptide)
chain: VMLDVPIRL
B51: unnamed (peptide)
chain: HLIDDLLAA
B52: unnamed (peptide)
chain: ALFPAPLAQI
B53: unnamed (peptide)
chain: NIIELVHQV
B54: unnamed (peptide)
chain: KLGDFGLLV
B55: unnamed (peptide)
chain: FLNPDEVHAI
B56: unnamed (peptide)
chain: FLMENGSITSI

Biological target: HLA-A*02:01
Experiment: thermal melting temperature (Tm) of peptide-HLA complex; higher = more thermostable pHLA complex
Settings: C1R-A*02:01
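Also: lysates heated 10 min at 37–73 °C, complexes pulled down with pan-HLA I antibody, peptide signal by DIA-MS relative to 37 °C, Tm where half the complex is unfolded.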

Sequence | thermal melting temperature [°C]
B40 | 41.3
B32 | 54.1
B15 | 59.5
B12 | 61.4
B41 | 58.8
B16 | 57.5
B28 | 62
B31 | 48.9
B37 | 56
B19 | 59.9
B44 | 40.1
B30 | 62.5
B11 | 57.4
B24 | 40.7
B46 | 60.1
B20 | 48.8
B43 | 58.9
B10 | 59.6
B21 | 60.8

Sequence | thermal melting temperature [°C]
B13 | 57
B51 | 41.1
B48 | 56.1
B42 | 61.5
B3 | 61.3
B52 | 62.7
B34 | 55.6
B26 | 58.1
B33 | 60.6
B18 | 60.2
B53 | 57.1
B4 | 53
B45 | 49.9
B47 | 58.3
B54 | 60.4
B17 | 57.8
B39 | 55.2
B49 | 50.9
B2 | 62.8

Sequence | thermal melting temperature [°C]
B14 | 59.3
B8 | 59.7
B25 | 57.2
B6 | 59.4
B56 | 58.2
B50 | 55.9
B27 | 62.3
B1 | 61.3
B5 | 56.6
B36 | 42
B38 | 57.8
B55 | 59.9
B35 | 61
B29 | 52.1
B9 | 59
B23 | 57.5
B7 | 55.5
B22 | 60.1
